An excerpt weighted towards active compounds, which were near 2.8% of everything screened.
Furin inh: human furin inhibition | P09958 | purified furin, fluorogenic substrate cleavage | inhibition, % at 20 µM or 30 µM | 0.061% of 220,000 active | AID 463115; in the data active = inhibition above about 25%
Target sequence (P09958 108-714 limits assumed): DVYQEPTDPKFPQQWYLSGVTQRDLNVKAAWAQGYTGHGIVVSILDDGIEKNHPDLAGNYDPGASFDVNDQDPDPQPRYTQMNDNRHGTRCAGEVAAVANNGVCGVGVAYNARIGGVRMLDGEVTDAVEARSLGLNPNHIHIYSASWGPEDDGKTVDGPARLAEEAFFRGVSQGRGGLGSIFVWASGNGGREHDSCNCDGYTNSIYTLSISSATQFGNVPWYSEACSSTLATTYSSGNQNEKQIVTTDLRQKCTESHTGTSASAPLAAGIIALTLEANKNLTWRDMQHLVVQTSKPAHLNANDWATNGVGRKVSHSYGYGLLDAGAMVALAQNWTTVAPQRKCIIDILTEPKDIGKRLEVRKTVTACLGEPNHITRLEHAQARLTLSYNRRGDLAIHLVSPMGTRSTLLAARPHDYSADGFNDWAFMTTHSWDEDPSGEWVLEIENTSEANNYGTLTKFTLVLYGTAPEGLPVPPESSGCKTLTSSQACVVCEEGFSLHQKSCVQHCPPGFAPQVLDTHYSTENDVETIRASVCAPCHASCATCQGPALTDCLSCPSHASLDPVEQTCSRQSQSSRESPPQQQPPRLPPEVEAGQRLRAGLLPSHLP
NCF1 inh: blocks human p47phox regulatory protein of NADPH oxidases | inhibition, % at 24.7 µM | AID 1274 | P14598 | 0.53% of 220,000 active | p47phox/p22phox peptide binding, fluorescence polarization, 2 h;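 active = inhibition above about 30%, limit read from the data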
EP2 mod: EP2 receptor (human) modulation; AID 940; EP2-expressing cells, cAMP HTRF FRET, PGE2 co-stimulation; 0.83% of 260,000 active; induction, % at 25 µM;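 active = compounds whose cAMP rise, as percent of the full-agonist control response, exceeds 60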;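 note: rat C6 glioma line stably carrying human EP2 under a CMV promoter; the protocol text gives 20 µM as final concentration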
EP2 antag: blocks the human prostaglandin E2 receptor EP2; C6 glioma cells expressing human EP2, cAMP TR-FRET; cells stimulated with saturating PGE2; inhibition, % at 25 µM; 0.52% of 260,000 active; AID 1422;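 active = percent inhibition above 40 after rounding to a whole number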;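 note: rat C6 glioma host cells with rolipram phosphodiesterase inhibitor present; the protocol text gives 20 µM as final concentration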
Wee1 degr inh: human Wee1 degradation inhibition, primary screen; 1.2% of 220,000 active; reporter increase, % at 5 µM; AID 1321; HeLa Luc-Wee1K328M stability, luciferase luminescence; 100% = proteasome inhibitor MG132 effect;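 active = activation above the mean of all tested compounds plus 3 SD, set per screening run, cut at about 8.8% in these data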;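 note: cells exposed to compound for 20 h before luminescence read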
HSV replic up: increases HSV replication in cells; 0.005% of 220,000 active; HSV replication augmentation in cells, fold increase; maximum fold increase; in the data active = maximum fold increase above about 1.5; tested in PC3 cells
EP2 confirm: EP2 receptor cAMP induction, counter-screens negative. shares compounds with EP2 mod. 47% of 1,300 active. AID 1080. C6 glioma EP2 cells, cAMP HTRF induction; plus low (about EC15) PGE2 agonist. calls only at 20 µM (by protocol);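 active = cAMP induction above 50% in the main assay while under 30% in all four parallel counter assays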;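 note: rat C6 glioma cells stably expressing human EP2 receptor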
A number is an active result; – = inactive; · = no result shown; + = active, no number; ! = a repeat was not active.

SMILES	Furin inh	NCF1 inh	EP2 mod	EP2 antag	Wee1 degr inh	HSV replic up	EP2 confirm
CC(C(=O)Nc1ccccc1-c1ccccc1)N1CCN(C(=O)c2ccccc2)CC1 (centres undefined)	–	–	–	–	–	–	·
CC[C@H](C)C(=O)O[C@H]1C[C@@H](C)C=C2C=C[C@H](C)[C@H](CC[C@@H]3C[C@@H](O)CC(=O)O3)[C@H]21	–	–	–	–	–	–	–
COc1cccc2[nH]c3c(N4CCC(C)CC4)ncnc3c12	–	–	80.0	–	–	–	+
Cc1cc(C)nc(SCc2nnc(SCC#N)n2-c2cccc(Cl)c2)n1	–	–	–	–	–	–	–
CCOC(=O)C(=O)Nc1sc(C(=O)NC2CCCCC2)c(C)c1C(=O)OC	·	·	–	–	·	·	·
CCOc1cc(S(=O)(=O)NCCc2cccc(C)c2)c(OCC)cc1-n1cnnn1	–	–	68	–	–	–	–
CC(C)Oc1ccc(/C=C(/NC(=O)c2ccccc2)C(=O)NCCC(=O)O)cc1	–	–	71.5	–	–	–	–
O=C(O)c1oc(C(=O)O)c(C(=O)O)c1C(=O)O	·	·	–	–	·	·	–
Cc1nc(N(C)C)c2sc(=S)n(Cc3ccccc3)c2n1	–	–	76	–	–	–	+
O=C(O)c1cc(C(=O)O)cc(N2C(=O)c3ccccc3C2=O)c1	·	·	86.9	–	·	·	+
COCCn1c(SC(C(=O)Nc2cc(C)ccc2OC)c2ccccc2)nnc1-c1ccc(Cl)cc1 (centres undefined)	–	–	–	–	–	–	–
Cc1ccc2nc(N3CCC(C(=O)O)CC3)nc(-c3ccccc3)c2c1	–	–	90.6	–	–	–	–
c1ccc(-c2csc3ncnc(N4CCc5ccccc5C4)c23)cc1	–	–	72	–	–	–	+
CCC1COC(c2cccn2Cc2ccc(Cl)cc2)=N1 (centres undefined)	–	–	65.5	–	–	–	–
CCOC(=O)C1CCN(C(=O)c2cc3sccc3n2Cc2ccccc2)CC1	·	·	–	–	·	·	·
COc1ccc(N2CCN(C(=O)C3CCN(C(=O)c4ccccc4C)CC3)CC2)cc1	·	·	–	–	·	·	·
CCCC1CCc2c(sc(NC(=O)c3cccs3)c2C(N)=O)C1 (centres undefined)	–	–	–	–	–	–	·
CCCC(c1nnnn1C(C)(C)C)N(Cc1ccccc1)Cc1cc2ccc(C)cc2[nH]c1=O (centres undefined)	·	·	–	–	·	·	·
O=C(Oc1ccc(N(Cc2cccs2)C2=NS(=O)(=O)c3ccccc32)cc1)c1ccccc1F	–	–	–	–	–	–	·
Cc1cc(C)c(S(=O)(=O)c2ccccc2)c(OC(=O)c2cc(F)c(F)cc2Cl)n1	–	–	73.1	–	–	–	–
CC1=CC(C)(C)N(S(=O)(=O)c2ccc(F)cc2)c2ccc(C)cc21	–	–	72.4	–	–	·	+
CCn1cncc1CN1CCC(O)(c2ccc3c(c2)OCO3)CC1	·	·	–	–	·	·	·
CCOC(=O)/C(C#N)=C/c1ccc(OC)c(OC)c1	–	–	–	–	–	–	·
Cc1ccc(-c2csc(N=C(N)N)n2)cc1	–	–	–	–	–	–	·
Cc1cc(C)n(-c2nc(C)nc3c2cnn3-c2ccccc2)n1	–	–	66.9	·	–	·	+
SMILES	Furin inh	NCF1 inh	EP2 mod	EP2 antag	Wee1 degr inh	HSV replic up	EP2 confirm
CCCn1c(C)nc2c(c1=O)c1nc3ccccc3nc1n2CCC1=CCCCC1	–	–	72	–	–	–	–
S=C(NNc1nc(Nc2ccccc2)nc(N2CCCCC2)n1)NC1CCCCC1	–	–	–	–	–	–	·
Cc1ccc2[nH]c3c(=S)nc[nH]c3c2c1	–	–	88.0	–	–	–	–
NC(N)=Nc1nc(CSCC/C(N)=N/S(N)(=O)=O)cs1	–	–	–	–	–	–	–
O=C(O)c1ccc(-c2ccccc2C(F)(F)F)o1	–	–	83	–	–	–	+
COc1ccc(N2CCN(c3nc4c(c(=O)n(C)c(=O)n4C)n3Cc3ccccc3)CC2)cc1	–	–	69	–	–	–	–
CCCc1nc(SCC(=O)Nc2nc3c(s2)CCCC3)c2ccccc2n1	–	–	–	·	–	–	·
CCOC(=O)COc1ccc2c(=O)c(-c3ccc(OC)c(OC)c3)c(C(=O)OCC)oc2c1	–	–	–	–	–	–	·
COc1ccc(C(=O)NCC(=O)n2nc(C)cc2C)cc1OC	–	–	66.3	–	–	–	–
c1ccc(-c2nn3c(C4CCCCC4)nnc3s2)nc1	–	–	–	–	–	–	·
O=C(O)c1ccc2c(c1)C(=O)N(c1cccc(-c3nc4ccccc4s3)c1)C2=O	–	–	–	–	11	–	·
COc1ccc(C2=NN(C(=O)c3cccs3)C(c3ccccc3O)C2)cc1 (centres undefined)	–	–	71.0	–	–	–	+
CCc1nnc2sc(-c3ccc(NC(=O)c4ccc(OC)c(OC)c4)cc3)nn12	·	·	–	–	·	·	·
COc1ccccc1-c1ccc(NC2CCCC2)nn1	–	–	–	–	–	–	·
CCCOc1ccccc1Cn1c(=O)oc2ccc(C)cc21	–	–	84	–	–	–	+
CC(=O)Nc1ccc(NC(=O)C(C)OC(=O)c2ccc3c(c2)OCCO3)cc1 (centres undefined)	–	–	–	–	–	–	·
CN(C)C(=O)Cn1c(=O)n(C)c2ncccc21	·	·	–	–	·	·	·
COc1ccc(C)c2sc(N3CCCC3)nc12	–	–	–	–	–	–	·
COc1ccc(-n2c(=S)[nH]c3c(oc4ccccc43)c2=O)cc1	–	–	68.0	–	–	–	–
c1ccc(Nc2nc(N3CCNCC3)nc(N3CCOCC3)n2)cc1	–	–	67.3	–	–	–	–
CCc1oc2ccccc2c1C(=O)c1cc(Br)c(O)c(Br)c1	–	–	67.9!	–	–	–	–
Cc1sc(NC(=O)/C=C/c2ccc(C(C)C)cc2)c(C#N)c1C	–	–	–	–	–	–	·
Cc1cc(SC(C)C(=O)O)nc2ccccc12 (centres undefined)	–	–	68	–	–	–	–
CC1C(c2ccccc2)N(C)C(c2ccccc2)C(C)C1(O)C#Cc1ccccc1 (centres undefined)	–	–	65.7	–	–	–	+
COc1ccc2c(c1)C(C)=CC(C)(C)N2S(=O)(=O)c1ccc(Br)cc1	–	–	68.8	–	–	–	+
Cc1ccc(S(=O)(=O)NN2C(=O)c3ccccc3NC2(C)C)cc1	–	–	–	–	–	–	·
O=S(=O)(Nc1nc2ccccc2nc1Cl)c1ccccc1	–	–	–	–	–	–	·
O=c1c(Cc2ccc(F)cc2)c(O)ccn1CC1CCCO1 (centres undefined)	–	–	–	–	–	–	·
Cc1cccc(-c2nnc3sc(-c4ccccc4)nn23)c1	–	–	–	–	–	–	·
CC1(C)[C@H]2CC[C@]1(C)[C@H](OC(=O)/C=C/c1ccccc1)C2	·	·	–	–	·	·	·

Assay outcomes (PubChem BioAssay)
